# The campaign covered roughly 48,000 compounds. About 13,000 (27%) showed an effect of 50% or more. Some of the results follow.
# Test system: Wolbachia pipientis
# Test: Anti-Wolbachia Cell-Based Screen
# Type: functional
# Parameters: scale not given: in the data most compounds retested in dose-response had high values
# Conditions: 5 µM
row,Structure (SMILES),Percent Effect
1,CNC(=O)Cc1noc(Cc2ccc3c(c2)CCCC3)n1,11.56%
2,CS(=O)(=O)c1nccn1Cc1ccncc1,-5.065%
3,CCS(=O)(=O)N1C[C@H]2CN(Cc3ccc(OC)cc3)C(=O)[C@H]2C1,106.9%
4,Cc1cc(N2CCN(C3CCOCC3)CC(C(=O)N(C)C)C2)ncn1 (stereo unspecified),98.55%
5,c1ccc(-c2nc(SCc3nnc(C4CC4)o3)n[nH]2)nc1,-8.457%
6,CN(Cc1cccnc1)[C@@H]1CN(C(=O)c2ccno2)[C@@H]2CCCO[C@H]12.O=C(O)C(F)(F)F.O=C(O)C(F)(F)F,103.3%
7,O=C(C1CCOCC1)N1C[C@@H]2[C@@H](C1)OCC(=O)N2Cc1ccncc1.O=C(O)C(F)(F)F,-1.521%
8,Cc1cnc(C)c(N2C[C@H]3OC(=O)N(C4CCCC4)[C@H]3C2)n1,94.65%
9,CCn1ncnc1C(C)NC(=O)CC1CCN(C(C)C)CC1 (stereo unspecified),-18.67%
10,Cc1ccc(CN2CCc3ncnc(C4CC4)c3CC2)s1.O=C(O)C(F)(F)F,-13.47%
11,OCCc1cc(CC2(NCc3ccncc3)COC2)no1,9.116%
12,Cc1ccc(C2NC(=O)c3cc(C(C)C)sc3N2)cc1 (stereo unspecified),93.7%
13,CN(c1ncc(S(N)(=O)=O)s1)C1CCC1,11.92%
14,N#Cc1cccnc1NCCNC(=O)N1CCCSCC1,-6.239%
15,Cc1cc(C)cc(CCC(=O)NC(C)c2nnn[nH]2)c1 (stereo unspecified),-2.993%
16,CCCc1nc(C)cc(N2CCNC(C(=O)NCc3cccnc3)C2)n1 (stereo unspecified),0.7849%
17,COc1cccc(OC)c1C(=O)N1CCN(c2ccccc2F)CC1,-1.098%
18,Cc1occc1C(=O)N1CC[C@@H]2[C@@H](CO[C@H]2CNS(C)(=O)=O)C1,-7.18%
19,Cc1ccc(CCNc2ncnc3sc4c(c23)CCNC4)o1,6.04%
20,CS(=O)(=O)c1ncc(CN2CCN3CCCC3C2)n1CC1CCCCC1 (stereo unspecified),0.5285%
21,Cc1nc2ccc(C(=O)N3CCN(CCO)[C@@H]4CS(=O)(=O)C[C@@H]43)cc2o1,-12.01%

# Reference: ChEMBL document CHEMBL3988442, “University of Dundee, Small-Polar-MMV Screening Library” (2021)
